Drawing on PubChem BioAssay (NCI), this text covers growth inhibition for 20 compounds.

The structures appear in SMILES notation. About 79,000 compounds went through this panel and 15% of them were active in at least one assay; those are over-represented in the sample as a whole. Unmarked numbers belong to inactive results. The source made the active and inactive calls. Rule as the data show it: active = growth inhibition above about 70%; inactive = the rest.

The nature of test [1]: NCI Yeast Anticancer Drug Screen. Data for the rad50 strain (AID 155).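 Also: 0% = growth of vehicle-only cultures of the same strain.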 Conditions: S. cerevisiae rad50 strain growth inhibition; at 50.0 µM; hits give high values. In a few lines: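 Growth of the mutant yeast was measured after compound exposure and referenced to vehicle-treated cultures.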
Test [2] can be described thus: NCI Yeast Anticancer Drug Screen. Data for the mec2-1 strain (AID 157). Conditions: S. cerevisiae mec2-1 strain, at 50.0 µM, hits give high values. In a few lines:
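Test agents were screened against the mec2-1 yeast strain, with defined DNA repair or cell cycle alteration. Growth was scored as inhibition against vehicle-only controls.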

A short description of test [3]: NCI Yeast Anticancer Drug Screen. Data for the sgs1 mgt1 strain (AID 161).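 Also: 0% = growth of cultures given vehicle only.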 Conditions: S. cerevisiae sgs1 mgt1 strain, at 50.0 µM, hits give high values. An outline of the steps: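 Mutant yeast exposed to compound; growth scored against vehicle-only wells.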
Test [4] in a line: NCI Yeast Anticancer Drug Screen. Data for the cln2 rad14 strain (AID 165).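 Also: 0% = growth equal to vehicle treated cultures.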 To be noted: S. cerevisiae cln2 rad14 strain, at 50.0 µM, hits give high values. In a few lines:
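Growth of compound-exposed yeast (cln2 rad14 genotype) measured and expressed as inhibition relative to vehicle.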

Test [5] is described as follows: NCI Yeast Anticancer Drug Screen. Data for the bub3 strain (AID 167). To be noted: S. cerevisiae bub3 mutant strain, at 50.0 µM, hits give high values. An outline of the steps:
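Whole-cell yeast assay. The mutant strain was incubated with compounds, and growth inhibition was determined by comparison with vehicle-treated cells.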

Test [6] can be described thus: NCI Yeast Anticancer Drug Screen. Data for the mlh1 rad18 strain (AID 175). Conditions: S. cerevisiae mlh1 rad18 strain growth inhibition; at 50.0 µM; hits give high values. In a few lines:
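In this whole-cell yeast screen, a strain with altered DNA damage repair is challenged with compound, and its growth is measured against matched vehicle-treated controls.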

Consider `O=Cc1cccc(OC(=O)Nc2ccccc2)c1`, for which the growth inhibition was 39% in test [1]; 24.8% in test [2]; 24.5% in test [3]; -17.5% in test [4]; 17.1% in test [5]; 0.95% in test [6].

For the compound `Oc1ccc(Cl)cc1/C=N\NC(=S)Nc1ccc2cn[nH]c2c1`, the growth inhibition was -2.7% in test [1]; 10.1% in test [2]; 13.9% in test [3]; -39.4% in test [4]; 20.8% in test [5]; 11.3% in test [6].

With `c1cncc(CSc2ncnc3nc[nH]c23)c1`, the growth inhibition in test [1] was 11.8%; in test [2], -24.4%; in test [3], -20.1%; in test [4], -21.7%; in test [5] it was -48.4%; in test [6] it was -10.5%.

Turning to `CSc1nc(C)cc(Nc2ccc(O)c(CN3CCOCC3)c2)n1`, the growth inhibition is 6.1% in test [1]; -3.25% in test [2]; -22% in test [3]; -33.1% in test [4]; -52% in test [5]; 9.4% in test [6].

Take `CC(=O)Nc1cc(C)c(C)cc1NC(C)=O`: the growth inhibition in test [1] was -23.9%; in test [2] it was -16.6%; in test [3], -8.35%; in test [4], -21.8%; in test [5], -5.1%; in test [6], -7.4%.

For the compound `CN(C)S(=O)(=O)c1ccc(Nc2ccc(O)c3c2C(=O)c2c([N+](=O)[O-])ccc(O)c2C3=O)cc1`, the growth inhibition in test [1] was 54.9%; in test [2], 13.4%; in test [3], -31.9%; in test [4], -8.3%; in test [5] it was -27.8%; in test [6], 26.1%.

As to `CNC(=O)CCC(=O)O`, the growth inhibition in test [1] was -7.25%; in test [2] it was -20.2%; in test [3] it was -7.5%; in test [4], -2.7%; in test [5], -23.4%; in test [6], -8.45%.

In the case of `COC1CC(OC(=O)c2ccccc2)C(OC(=O)c2ccccc2)C(CBr)O1` (stereo not given), the growth inhibition in test [1] was 85.3% (active); in test [2], 90.2% (active); in test [3] it was 88.6% (active); in test [4], 91% (active); in test [5], 80.1% (active); in test [6], 89.1% (active).

Consider `CC(=O)[C@@]1(O)CC[C@H]2[C@@H]3C[C@H](C)C4=CC(=O)CC[C@]4(C)[C@H]3[C@@H](O)C[C@@]21C`, for which the growth inhibition in test [1] is -27.9%; in test [2], -8.8%; in test [3], -19.1%; in test [4], -36.2%; in test [5], 12.7%; in test [6] it was -22.4%.

For `C#CCCOC1(OC)N=NC(C)(C)O1` (stereo not given), the growth inhibition in test [1] was 1.05%; in test [2], 0.9%; in test [3], -6.95%; in test [4], 12.3%; in test [5], -2.65%; in test [6], -24.6%.

For `CCSC1OC(C(O)CO)C(O)C1NC(=O)C(F)(F)F` (stereo not given), the growth inhibition in test [1] was 5.65%; in test [2], 6.05%; in test [3], 1.5%; in test [4] it was 1.1%; in test [5], 32%; in test [6], 12.8%.

For the compound `C/C=C/c1cc(C=O)cc(OC)c1O`, the growth inhibition in test [1] is 0.15%; in test [2], -8.1%; in test [3], -5.4%; in test [4], -10.6%; in test [5], -4.4%; in test [6] it was 5.75%.

With `COC(=O)C=Cc1ccc2nncnc2c1` (mixture of isomers), the growth inhibition in test [1] was 24.1%; in test [2], 21.7%; in test [3], 8.15%; in test [4], 17.1%; in test [5], 36.4%; in test [6], -7.7%.

In the case of `COc1ccc(C2C(C(=O)NCc3ccccc3)=C(C)NC(C)=C2C(=O)NCc2ccccc2)cc1OC`, the growth inhibition was -1.8% in test [1]; -4.5% in test [2]; -23.6% in test [3]; 8.4% in test [4]; 3.35% in test [5]; 16.9% in test [6].

On to `CC(=O)C(=CC=C(c1ccc(N(C)C)cc1)c1ccc(N(C)C)cc1)C(C)=O`, for which the growth inhibition in test [1] was -45.3%; in test [2], -8.55%; in test [3], 9.5%; in test [4], -14.8%; in test [5], 12.7%; in test [6], -13.6%.

As for `CCN(CC)c1ccc(C)cc1Cl`, the growth inhibition was -5.7% in test [1]; 7.5% in test [2]; -12.2% in test [3]; -16.8% in test [4]; 7.05% in test [5]; 5.55% in test [6].

With `Cc1ccc(CNC(=O)C2CCCCC2C(=O)O)cc1` (stereo not given), the growth inhibition in test [1] is 6.65%; in test [2], 21.7%; in test [3], 6.95%; in test [4] it was 10.4%; in test [5] it was 27.9%; in test [6], -16.1%.

Turning to `Cc1[nH]c2ccccc2c1CC1CC(=O)OC1=O` (stereo not given), the growth inhibition in test [1] is -8.35%; in test [2] it was -18.6%; in test [3], 12.5%; in test [4], 6.3%; in test [5], -9.15%; in test [6], -7.15%.

For `O=c1[nH]cnc2c1CNC2`, the growth inhibition was 9.5% in test [1]; -2.5% in test [2]; -10.4% in test [3]; -65.8% in test [4]; -18.4% in test [5]; 1.6% in test [6].

Turning to `Nc1ncnc2c1ncn2C1CCN(CCO)C1=O` (stereo not given), the growth inhibition in test [1] is -5.55%; in test [2], -5.55%; in test [3], -29.1%; in test [4] it was -17.4%; in test [5] it was -5.2%; in test [6], -14.8%.
